Source: the supplement of paper PMC11417369
± gives the standard deviation of the averaged measurements. The full ranking holds about 25,000 sequences; the median of “ln(normalized median fluorescence intensity)” is about 8.6, and the highest 2% start at about 10. This is one part of a sample in which the highest values are shown more often than they occur.

What follows are sequences tested on PfAP2-EXP AP2 domain (GST-tagged) (assay: gcPBM binding intensity (ln(normalized median fluorescence intensity)); higher = stronger DNA binding).
Summary of the method: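 After 1 h on an Agilent 4 × 180k array of primer-extended double-stranded 36-bp intergenic genomic probes and negative controls, bound GST-tagged P. falciparum DNA-binding domains were detected with Alexa488 anti-GST antibody and scanned at 488 nm. The domains had been expressed in E. coli, and binding took place in 1× PBS with 1% milk, 0.2 mg/ml BSA, 0.5% salmon testes DNA and 0.03% Triton X-100. Binding intensity is the highest Masliner-normalised natural-log median intensity across replicate spots of either probe orientation.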

Row | Sequence | gcPBM binding intensity (ln)
1 | TAAATATATTTATACACACACACCAAAGCAATAGAT [CACACA_site7393] | 9.12 ± 0.35
2 | GACATATTCCCCCCCACACACACACCCACATACATA [CACACA_site2302] | 10.8 ± 0.11
3 | TTTTCATTTTTCTTTACACACATATATTTATTTATA [CACACA_site7119] | 8.94 ± 0.4
4 | TTTTTTATTCCATAATATAATATGTTTTGAAATTTG [GTGCAC_negctrl_site440] | 8.27 ± 0.33
5 | TTAAAACATATTTTGAATTAATATATTTTAATATTA [XGTACX_negctrl_site148] | 7.72 ± 0.39
6 | AGAGGGGAAAACATGATGCACTAGTATAACCAAGAA | 9.22 ± 0.34
7 | TTATCATTTTAAATCACACACATATATATATATATA [CACACA_site2849] | 10.1 ± 0.49
8 | TATATATATAAGATTGTGCACATTAAAATGATAGAA [GTGCAC_site9621] | 9.265 ± 0.049
9 | AATACACAAATATATTGTACATATATATATATATAT [XGTACX_site2440] | 9.85 ± 0.34
10 | TTTATTAATTAAACCATACACACATAATTTTTTTAT [CACACA_site842] | 8.34 ± 0.47
11 | AAAATATATATGTATGTTTATATGTTTATATATATT [XGTACX_negctrl_site337] | 8.18 ± 0.49
12 | TGAATATTTCTATATACACACATATATATATATATA [CACACA_site3451] | 10.3 ± 0.12
13 | GAATTAATTTTAAAACGTACATGGGTGTATTTACAC [XGTACX_site5939] | 8.86 ± 0.3
14 | AATGTAAAATATAAATGTACATATATATATATATAT [XGTACX_site5071] | 10.2 ± 0.24
15 | AAGTACATACATAAAACACACACATATATATATATA [CACACA_site8541] | 10.2 ± 0.17
16 | ATAAATATACATTATACCGACCATGTGGATATTATA [XGTACX_negctrl_site241] | 8.43 ± 0.49
17 | TTATGTAAATAATTTTGTACTTAAATTATTATATAA [XGTACX_site1491] | 8.08 ± 0.4
18 | AAAAAAAAAAAAAAATGTACATATAAATAAATATAT [XGTACX_site7248] | 8.51 ± 0.42
19 | ATATATATATATTCCACACACACACTAATAAAAAAA [CACACA_site9214] | 9.94 ± 0.16
20 | TATAAATATATATATACACACACATACACAAAAAAA [CACACA_site9191] | 8.96 ± 0.54
21 | AAATGTACAGGACGCACACACATATATATATATATA [CACACA_site3674] | 10.4 ± 0.81
22 | TTTTTATGAAAATAAACACACGATTTATTATATATA [CACACA_site1311] | 8.27 ± 0.34
23 | TAGTTGTGAGTTACATGTACATGTATTTATTTTTTA [XGTACX_site7088] | 8.88 ± 0.47

Row | Sequence | gcPBM binding intensity (ln)
24 | AAGTAATACAACACGCACATATATATATATATATAT [GTGCAC_negctrl_site89] | 10.3 ± 0.3
25 | ACCCTATATGTAACTACACACCGCATATTGTTTACT [CACACA_site3071] | 9.19 ± 0.43
26 | AAAAAAAAAAAATACGTGCACTATGATATATTATAT | 8.95 ± 0.092
27 | AATCAAAACATTAAAAAGAAAAAATATATATATATA [CACACA_negctrl_site366] | 10.2 ± 0.26
28 | AAAAAAAAAAAAAAAGCACACATATAAATATGAATA [CACACA_site8391] | 8.41 ± 0.24
29 | ATGAAGATTTAAAAATGTACATATGATCTATGTCCT [XGTACX_site8409] | 8.38 ± 0.36
30 | TATATATATATAAGCACACAAACAAAAAAAATTATA [CACACA_site3897] | 9.74 ± 0.27
31 | ATATAAATAAAAAAAAGTACATAATATATAAAAATA [XGTACX_site3065] | 8.72 ± 0.33
32 | TATTTATTCTCCAACACACACACATATATTTATATA [CACACA_site7376] | 8.69 ± 0.53
33 | AAAAAAAAAAAATATATATATATATATATATATATA [CACACA_negctrl_site1606] | 10.3 ± 0.21
34 | TTACATACAATTGGTGTGCACATATATATATATATA | 10.3 ± 0.33
35 | ATTTAAAAAAGAAAGGTGCATTTCAATAATGTAAAA [GTGCAC_site9585] | 8.62 ± 0.15
36 | TTTTTTTTTTTTTTTTTTAAACACCTCAAAAAAAAA [CACACA_negctrl_site807] | 8.04 ± 0.36
37 | TGAATTTACAAAATCATGCACTTAATTACAGAATAA | 8.38 ± 0.26
38 | ACAAAAATATTATATTGTACATTATTAGTTCATATT [XGTACX_site6750] | 8.5 ± 0.3
39 | TGTTATATATGTAATTGTACACTTATACAAAATTAT [XGTACX_site6350] | 8.52 ± 0.22
40 | ATAAAATTATATTTTGCATGCAGGCCTTTTTCTTAA [TGCATGCA_site1030] | 9.94 ± 0.14
41 | ATATATTTAATATTCACACATAATTATTTTTACTCT [CACACA_site5438] | 8.59 ± 0.38
42 | TAAAAAATTATATTCACACACATACACATATATATA [CACACA_site545] | 8.54 ± 0.43
43 | ATTAGCTACAAACAAAGGCTACCTATAGCAAGAGGG [GTGCAC_negctrl_site33] | 8.84 ± 0.39
44 | ATATATATATATATATGTACACATATATGTGTTTGT [XGTACX_site62] | 10.1 ± 0.26
45 | AATATATTCCACATGTGTACATATATATATATATAT [XGTACX_site8006] | 10.3 ± 0.24
46 | ATTATATAGAATTGTACATGCGAATTGTATAACGAT [TGCATGCA_site125] | 9.31 ± 0.57

Row | Sequence | gcPBM binding intensity (ln)
47 | ATACATTCTAATACGTGTACATATATATATATATAT [XGTACX_site1881] | 10.2 ± 0.28
48 | CAACACTTAGATTTTAAGTTCACTGGTTAATATATA [CACACA_negctrl_site707] | 8.12 ± 0.4
49 | TATCACAAAATATACTGTACATACAGGCAGTAATAT [XGTACX_site2487] | 8.71 ± 0.34
50 | CATAAAAATGGATACACACACATAATATATTTATAT [CACACA_site7669] | 8.61 ± 0.4
51 | AAGAAAAGCAAACAAGTGCATAATAACAAAAAAAAT [GTGCAC_site9725] | 9.13 ± 0.46
52 | TATTAATTATATTTATGTACATAATCATATTATTAT [XGTACX_site7938] | 8.55 ± 0.35
53 | TATATTTTTTAAACCACACACAATATAGAGTATAAT [CACACA_site4510] | 8.66 ± 0.47
54 | TATATATATAATATATGTACATATTAATTATGTATA [XGTACX_site5366] | 8.79 ± 0.13
55 | AAAATAAAAATAACAACACACATATACTATAATATT [CACACA_site2769] | 8.7 ± 0.46
56 | ATATATATATATAAAGGTACACATTTATTAAATATA [XGTACX_site7102] | 10.1 ± 0.12
57 | GCATAACCTTTATATTGTACATATACCTTTATTGTT [XGTACX_site6046] | 9.16 ± 0.45
58 | TTAAATATAATATTATGTACTAAATATTTTTTTATT [XGTACX_site6121] | 8.09 ± 0.37
59 | AATACGAAGGATAAGAGTACTAATTAAATAAATGAA [XGTACX_site523] | 8.96 ± 0.28
60 | TATTTACAAAAAAAATATAAAAAATATAAAATATAT [CACACA_negctrl_site575] | 8.12 ± 0.31
61 | CACATATATACACATACACACACACCCATACACCCA [CACACA_site8505] | 8.77 ± 0.33
62 | TAGAAATAAGAAAAATGTACATATAATATTGAAAGT [XGTACX_site3043] | 9.17 ± 0.35
63 | TATAAAATAAATAACAAAAAAAATAAAATAAAAATA [TGCATGCA_negctrl_site297] | 8.47 ± 0.47
64 | TTTTTAATAATCTCTCAAAATGTTCTTATATTTTAC [CACACA_negctrl_site1691] | 8.11 ± 0.26
65 | TATAAGTTTATATATACACACATATATATATATATA [CACACA_site3274] | 10.2 ± 0.34
66 | TTCTGTCAATATGCTTGTACGAAATATTTCGTAATT [XGTACX_site3182] | 8.87 ± 0.4
67 | ATATAAAAAAAAAATTGTACAAAAATATATACATAT [XGTACX_site469] | 8.53 ± 0.42
68 | CCCACTAAAAAACACACACACACACCCATATATATA [CACACA_site6140] | 8.98 ± 0.31
69 | CATATATATATATATACACACATATATATTTTCTTT [CACACA_site1457] | 8.69 ± 0.15

Row | Sequence | gcPBM binding intensity (ln)
70 | ATATATATATATATATGTACATAATTAATAGCATAT [XGTACX_site1428] | 10.2 ± 0.36
71 | ATATATATATAATTATATAAAATATATCATATGTTA [XGTACX_negctrl_site47] | 9.37 ± 0.14
72 | TTATCATTTTAAATCACACACATATATAAATATGTA [CACACA_site7359] | 8.28 ± 0.35
73 | TTATTTATTTATTGTTGTACACAAAATGATTCTTAA [XGTACX_site6480] | 8.7 ± 0.2
74 | TATAAAGCAACTGAAACACACAAATTTTTTTTTTTT [CACACA_site3218] | 8.04 ± 0.46
75 | ATATATATATATATATGTACATATATCTACATATAT [XGTACX_site7588] | 10.2 ± 0.14
76 | TTTATATTTAAATGCATGCACTTTCTATTTTTTTTT [GTGCAC_site9959] | 10 ± 0.33
77 | ATTTATTATATATACACACATACATATATATATATA [CACACA_site2159] | 9.91 ± 0.42
78 | TATCATATAAAACATGCACACATATGTACTCTTATA [CACACA_site9249] | 8.77 ± 0.31
79 | CACTAAACATATACACGTACATGCAACGGATTTTTT [XGTACX_site461] | 8.74 ± 0.3
80 | AAAAAAAAATTAAAAACACACATATATATATATATA [CACACA_site1580] | 10.2 ± 0.39
81 | CATATTTTGAACTTCACACATATATATATATATATA [CACACA_site4228] | 10.2 ± 0.3
82 | ATGGAATAATCACGTACACACAAGAAAAAAAAAAAT [CACACA_site527] | 8.8 ± 0.56
83 | ATTTAGAAAAATAAAACACACATATAGATGTAAATA [CACACA_site7853] | 8.57 ± 0.58
84 | TATATATACATATACACACACACACCCATATATATA [CACACA_site2246] | 8.84 ± 0.39
85 | GTTATACATTTGAAAAGTACTCATGATTTTTTTTTT [XGTACX_site8177] | 8.75 ± 0.45
86 | TTAATAAACCTTAGATGTACAGTTATATATAAAATA [XGTACX_site6681] | 8.54 ± 0.52
87 | AAATAACAAATTTTTAAAATGTATATATATATATAT [TGCATGCA_negctrl_site219] | 10.2 ± 0.74
88 | ATATTTAAATATATTTATATATATAAAAAAAAATAT [GTGCAC_negctrl_site312] | 8.56 ± 0.39
89 | TACTTATTGTGATACTTATATTATTTTATGATTAAA [XGTACX_negctrl_site353] | 8.36 ± 0.39
90 | TTTTGATATATGAATATTAAGTTATATAATATTTTA [TGCATGCA_negctrl_site39] | 7.92 ± 0.28
91 | ATATAGATGCATAATACACACATCAGATAATTAACC [CACACA_site6871] | 8.64 ± 0.33
